In PubChem BioAssay (NCATS):
Records with an inconclusive call do not appear. Entries that show only a call come without a potency. Activity calls are given as the source filed them. Calls come from the whole dose curve; as a rule, active = well fitted inhibition curve with a large enough effect; inconclusive = small, poorly fitted or top-dose-only effect; inactive = flat fitted curve, though single readings scatter.

How the values were obtained:
Test in all cases: qHTS profiling for inhibitors of Plasmodium falciparum proliferation (AID 504749); note: nearly all actives have a fitted effect of over 60% in size
Settings in all cases: P. falciparum in erythrocytes, SYBR Green DNA, 72 h; series mostly up to 28.7 µM
[1] = test system: AA1029
In short: (§1)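 P. falciparum-infected erythrocytes (0.3% parasitemia, 2.5% hematocrit final) were exposed to compounds for 72 h at 37 C in 5% CO2, then lysed with SYBR Green buffer overnight at room temperature; parasite DNA fluorescence was normalized to artemisinin and DMSO controls.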

[2] = test system: C2A
In short: as §1

[3] = test system: CP185
In short: as §1

[4] = test system: CP194
In short: as §1

[5] = test system: CP201
In short: as §1

[6] = test system: CP211
In short: as §1

[7] = test system: CP238
In short: as §1

[8] = test system: CP252
In short: as §1

[9] = test system: CP256
In short: as §1

[10] = test system: CP262
In short: as §1

[11] = test system: CP266
In short: as §1

[12] = test system: CP268
In short: as §1

[13] = test system: CP269
In short: as §1

[14] = test system: CP305
In short: as §1

[15] = test system: CP325
In short: as §1

[16] = test system: CP329
In short: as §1

[17] = test system: DIV17
In short: as §1

[18] = test system: FAB9
In short: as §1

[19] = test system: ICS
In short: as §1

[20] = test system: P94_40
In short: as §1
Potency is the fitted concentration of half-maximal effect.

SMILES | Potency [1] | Potency [2] | Potency [3] | Potency [4] | Potency [5] | Potency [6] | Potency [7] | Potency [8] | Potency [9] | Potency [10] | Potency [11] | Potency [12] | Potency [13] | Potency [14] | Potency [15] | Potency [16] | Potency [17] | Potency [18] | Potency [19] | Potency [20]
Cc1c(C(=O)O)c(O)cc2c1C(=O)c1c(O)c([C@H]3O[C@H](CO)[C@@H](O)[C@H](O)[C@H]3O)c(O)c(O)c1C2=O | inactive | inactive | inactive | inactive | inactive | inactive | inactive | inactive | inactive | inactive | inactive | inactive | inactive | inactive | inactive | inactive | inactive | inactive | inactive | inactive
C=C1CC[C@H](O)C/C1=C/C=C1\CCC[C@]2(C)[C@@H]([C@H](C)CCCC(C)C)CC[C@@H]12 | inactive | inactive | inactive | inactive | inactive | inactive | inactive | inactive | inactive | inactive | inactive | inactive | inactive | inactive | inactive | inactive | inactive | inactive | 10 µM (active) | inactive
NS(=O)(=O)c1cc2c(cc1Cl)N[C@H](Cc1ccccc1)NS2(=O)=O | inactive | inactive | inactive | inactive | inactive | inactive | inactive | inactive | inactive | inactive | inactive | inactive | inactive | inactive | inactive | inactive | inactive | inactive | inactive | inactive
C[C@]12CC[C@H]3c4ccc(O)cc4CC[C@@H]3[C@H]1CC[C@@H]2OC(=O)CCC1CCCC1 | inactive | inactive | inactive | inactive | inactive | inactive | inactive | inactive | inactive | inactive | inactive | inactive | inactive | inactive | inactive | inactive | 10.7 µM (active) | inactive | 3.16 µM (active) | inactive
Cc1cn([C@H]2C[C@H](N=[N+]=[N-])[C@H](CO)O2)c(=O)[nH]c1=O | inactive | inactive | inactive | inactive | inactive | inactive | inactive | inactive | inactive | inactive | inactive | inactive | inactive | inactive | inactive | inactive | inactive | inactive | inactive | inactive
O=C(O)[C@@H](S)[C@H](S)C(=O)O | 10 µM (active) | 7.08 µM (active) | 11.2 µM (active) | 15.1 µM (active) | 12 µM (active) | 6.75 µM (active) | 12.6 µM (active) | 10 µM (active) | 7.94 µM (active) | 6.75 µM (active) | 9.53 µM (active) | 13.5 µM (active) | 6.75 µM (active) | 7.57 µM (active) | 9.53 µM (active) | 10.7 µM (active) | 13.5 µM (active) | 11.2 µM (active) | 8.91 µM (active) | 4.47 µM (active)
